Compound activity from PubChem BioAssay.
tim23-1 inh – inhibits growth of tim23-1 mutant yeast | 1.3% of 330,000 active | S. cerevisiae tim23-1 growth, BacTiter-Glo luminescence, 24 h | inhibition, % at 20 µM | AID 463212;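 active = growth inhibition of the mutant yeast at or above 50%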;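 also: temperature-sensitive mutant grown at 25 °C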
TIM10 inh – inhibits growth of TIM10 yeast strain; S. cerevisiae TIM10 strain growth, BacTiter-Glo luminescence, 24 h; AID 463195; 1.4% of 330,000 active; inhibition, % at 10 µM;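 active = inhibition of 40% or more at the single tested concentration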;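 also: wild-type TIM10 isogenic control strain grown at permissive 25 °C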
tim10-1 inh – inhibits growth of tim10-1 mutant yeast. S. cerevisiae tim10-1 ts strain growth, BacTiter-Glo, 24 h. inhibition, % at 20 µM. 2.2% of 330,000 active. AID 463190;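 active = inhibition of at least 40%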;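 also: mutant grown at 25 °C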
NALP1 inh – inhibitors of NALP1 inflammasome in yeast; S. cerevisiae NALP1/ASC/caspase-1 growth, X-gal OD620, 72 h; inhibition, % at 10 µM; 0.61% of 280,000 active; AID 2071; in the data active = inhibition mostly above about 24%, no sharp cut-off; inactive = mostly below about 32%
NLRP3 yeast inh – blocks the NALP3 inflammasome reconstituted in yeast. Yeast reconstituted NLRP3/ASC/caspase-1, beta-gal luminescence, 24 h. inhibition, % at 10 µM. 0.39% of 330,000 active;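 active = inhibition of 50% or more; inactive = inhibition below 50%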
NALP3 confirm – NALP3 inhibition confirmation in yeast | AID 435006 | shares compounds with NLRP3 yeast inh | inhibition, % at 10 µM | 81% of 1,300 active | yeast expressing human NALP3, luminescence; in the data active = inhibition above about 48%
Casp1 ASC ctr – counter-screen for NALP3 inhibitors: yeast caspase-1-ASC; shares compounds with NLRP3 yeast inh; yeast expressing Caspase-1-ASC, luminescence counter screen; inhibition, % at 10 µM; 66% of 1,000 active
NALP3 retest – yeast NALP3 inhibition, confirmed on retest. 53% of 1,000 active. shares compounds with NLRP3 yeast inh. inhibition, % at 10 µM. yeast expressing human NALP3, luminescence read-out
tim10-1 conf – confirmation of tim10-1 mutant yeast growth inhibitors; shares compounds with tim10-1 inh; S. cerevisiae tim10-1 ts strain growth, BacTiter-Glo, 24 h; inhibition, % at 20 µM; 56% of 7,400 active;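 active = inhibition of yeast growth at or above a set limit in either of two repeat tests at 20 µM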;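 also: tim10-1 mutant grown at permissive 25 °C to find synthetic lethal compounds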
tim10 confirm – confirmation of TIM10 yeast growth inhibitors; S. cerevisiae tim10 strain growth, BacTiter-Glo luminescence, 24 h; shares compounds with TIM10 inh; inhibition, % at 10 µM; 63% of 4,600 active; AID 463215;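 active = inhibition of yeast growth at or above a set limit in either of two replicates at 10 µM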; also: this counterscreen used the strain with wild-type TIM10
tim23-1 confirm – confirmation of tim23-1 mutant yeast growth inhibitors; shares compounds with tim23-1 inh; inhibition, % at 20 µM; 83% of 4,400 active; S. cerevisiae tim23-1 growth, BacTiter-Glo luminescence, 24 h;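 active = inhibition above about 39% in either of two replicate wells at 20 µM, limit read from the data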;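 also: temperature-sensitive tim23-1 mutant grown at 25 °C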
Hits are given with their value; – = inactive; · = no result given. Hits are enriched below; roughly 4% of the tested compounds scored in any of these assays. Rule as the data show it, unless noted: active = inhibition above about 50%; inactive = the rest.

SMILES	tim23-1 inh	TIM10 inh	tim10-1 inh	NALP1 inh	NLRP3 yeast inh	NALP3 confirm	Casp1 ASC ctr	NALP3 retest	tim10 confirm	tim23-1 confirm	others
Cc1cc(Cl)c2oc(C(=O)N3CCCCC3CCN3CCCC3=O)c(C)c2c1 (centres undefined)	–	–	–	–	–	·	·	·	·	·
COc1cc(C(=O)ON=C2C3CC4CC(C3)CC2C4)cc(OC)c1OC	50	82	–	–	59	92	–	–	84	60
CCc1nnc(NC(=O)CSc2nc3ccc(OC)cc3[nH]2)s1	–	–	–	–	–	·	·	·	·	·
COc1cc(/C=N/NC(=O)c2cccc(S(=O)(=O)N3CCCC3)c2)cc(OC)c1O	–	–	–	·	–	·	·	·	·	·
COc1ccc(OC(=O)COc2ccccc2C)cc1	–	–	–	·	–	·	·	·	·	·
S=C(NCCc1ccccc1)NC1CCC(NC(=S)NCCc2ccccc2)CC1 (centres undefined)	–	–	–	–	–	·	·	·	·	·
CC(Oc1cccc(Cl)c1)C(=O)Nc1nc(-c2ccccn2)cs1 (centres undefined)	67	–	–	·	50	64	74	61	·	55
O=C(O)C1CC=CCC1C(=O)Nc1ccc(N2CCN(Cc3ccccc3)CC2)cc1 (centres undefined)	–	–	–	–	–	·	·	·	·	·
Cc1cc(C)c(S(=O)(=O)NCC(=O)NCc2cc(=O)n(C)c(=O)n2C)c(C)c1	–	–	–	–	–	·	·	·	·	·
COc1cccc(C(c2nnnn2Cc2ccco2)N2CCN(Cc3ccccc3)CC2)c1OC (centres undefined)	–	–	–	–	–	·	·	·	·	·
COc1ccc(NC(=O)CN(C)CC(=O)NC2CCC(C)CC2)cc1 (centres undefined)	–	–	–	·	–	·	·	·	·	·
Cc1cccc(Nc2nnc(SC3CCOC3=O)s2)c1C (centres undefined)	–	–	–	–	–	·	·	·	·	·
C[C@H](CO)N1C[C@H](C)[C@@H](CN(C)S(=O)(=O)c2cn(C)cn2)Oc2ccc(NC(=O)Cc3ccccc3)cc2C1=O	–	–	–	·	–	·	·	·	·	·
O=C(O)c1ccc(S(=O)(=O)/N=C2\C=C(Nc3ccccc3F)C(=O)c3ccccc32)cc1	81	74	79	80	94	83	99	97	74	89	tim10-1 conf=84
CCOC(=O)N=Nc1c2ccccc2c2nc3no[nH]c3nc12	55	86	76	–	86	92	72	62	96	81	tim10-1 conf=81
COc1ccc2cc3cc(C(=O)NCc4cccs4)oc3nc2c1	–	–	–	–	–	·	·	·	·	·
Oc1ccc(Oc2ccc(Oc3ccc(O)cc3)cc2)cc1	59	–	–	38	79	83	93	85	·	51
Cc1onc(-c2ccccc2)c1C(=O)Nc1nnc(CC(C)(C)C)s1	–	–	–	–	–	·	·	·	·	·
CCN(CC(=O)Nc1c(F)cccc1F)C(=O)c1cnccn1	–	–	–	·	–	·	·	·	·	·
Cc1ccc(S(=O)(=O)NCC(=O)OCC(=O)NCc2ccco2)cc1	–	–	–	·	–	·	·	·	·	·
CCC(Oc1ccccc1)C(=O)Nc1nnc(C)s1 (centres undefined)	–	–	–	–	–	·	·	·	·	·
CNc1nc(SCc2ccccc2Cl)nc2c1CCCC2	54	46	42	112	98	99	98	98	45	60	tim10-1 conf=43
Cc1ccc(NN2C(=O)C=C(c3ccc(Cl)cc3)C2=O)cc1	68	73	–	–	95	–	·	·	59	–
CCCCC(=O)N1CCN(c2nc3ccc(Cl)cc3s2)CC1	–	–	–	–	–	·	·	·	·	·
CCCCC[n+]1cccc2c3ccccc3ccc21	–	–	–	–	–	·	·	·	·	·
SMILES	tim23-1 inh	TIM10 inh	tim10-1 inh	NALP1 inh	NLRP3 yeast inh	NALP3 confirm	Casp1 ASC ctr	NALP3 retest	tim10 confirm	tim23-1 confirm	others
O=c1c2ccccc2nc(-c2ccc([N+](=O)[O-])cc2)n1O	52	–	–	–	58	74	51	58	·	47
Oc1c(Cl)cc(Cl)cc1CNc1ccccn1	52	–	–	–	52	67	–	–	·	49
OC[C@@H]1[C@@H](c2ccc(Cl)cc2)C(c2cccc(Cl)c2)=NN1c1ccccc1	–	–	–	·	·	·	·	·	·	·
O=C(/C=C/c1ccnc2ccccc12)c1cccs1	67	79	71	–	53	73	·	·	83	–	tim10-1 conf=72
Cc1cccc(NC(=O)/C(C#N)=C/c2ccccc2O)n1	–	–	–	–	–	·	·	·	·	·
O=Cc1cn(-c2ccccc2)nc1-c1ccccc1	68	58	–	–	60	72	60	53	64	69
CCc1sc(C(=O)Nc2nccs2)cc1C	54	–	–	–	53	72	81	70	·	58
O=C(Nc1ccc2c(c1)OCCO2)c1cccc(Cl)c1	51	–	–	–	53	70	–	–	·	57
O=C(NC1CCCCC1)c1c(O)nc2sccn2c1=O	67	–	–	·	58	74	–	–	·	47
NC(=O)c1ccccc1N/C=C/C(=O)c1ccc(Cl)cc1	–	–	–	–	–	·	·	·	·	·
C/C(=N\NC(=O)c1cccc(Br)c1)c1ccccn1	52	–	–	–	61	84	85	69	·	–
Cc1ccc(O)c(C=Nc2cc(C)ccc2O)c1	–	–	–	–	–	·	·	·	·	·
CN(C)c1ccc(-n2cccc2/C=C/[N+](=O)[O-])cc1	90	92	86	–	61	65	·	·	95	78	tim10-1 conf=86
Oc1c(I)cc(I)c2cccnc12	69	53	71	–	65	62	–	–	76	56	tim10-1 conf=65
COc1ccc(-c2cc3nc4n(c(=O)c3s2)CCC4)cc1	58	70	58	–	53	72	–	–	76	55	tim10-1 conf=54
Cc1cc(OCCN2CCC(Cc3ccccc3)CC2)ccc1[N+](=O)[O-]	–	–	–	·	–	·	·	·	·	·
CCc1ccn2cc(-c3cc(-c4ccccc4)no3)nc2c1	61	62	–	–	81	81	–	–	56	81
COc1ccc(NC(=O)Cc2ccc(Cl)c(Cl)c2)cn1	–	–	–	–	–	·	·	·	·	·
O=C(N/N=C/C(Br)=C/c1ccccc1)c1cccs1	61	41	–	–	50	63	·	·	–	76
O=C(NC(Nc1nc2ccc([N+](=O)[O-])cc2s1)(C(F)(F)F)C(F)(F)F)c1ccccc1Cl	71	66	78	105	74	94	87	94	68	86	tim10-1 conf=76
CC(C)Cn1c(=S)[nH]c2ccccc2c1=O	–	–	–	–	–	·	·	·	·	·
COc1cccc(C(=O)Nc2cc(C(F)(F)F)ccc2Cl)c1	–	–	–	–	–	·	·	·	·	·
O=C(Nc1nccs1)c1ccc(Cl)s1	70	–	–	–	51	70	60	–	·	57
